The nature of assay [1]: qHTS of pediatric cancer cell lines to identify multiple opportunities for drug repurposing: Primary screen for BT-37 cells (AID 1347094). Also: potency is read from the fitted curve at half-maximal effect. The procedure, abridged: (§1)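 500-1,000 cells/well; 5 h pre-incubation 37 °C/5% CO2; compound pinned; 48 h; CellTiter-Glo, 15 min RT; luminescence. MIPE 11-pt from 0.78 nM, NPC 8-pt from 0.59 nM final. Bortezomib 2.3 µM final as positive control.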

Assay [2] in a line: qHTS of pediatric cancer cell lines to identify multiple opportunities for drug repurposing: Primary screen for NB1643 cells (AID 1347099). Also: nearly all actives have a fitted effect of over 50% in size. Also: potency is read from the fitted curve at half-maximal effect. An outline of the steps:
as §1

Assay [3] is described as follows: qHTS of pediatric cancer cell lines to identify multiple opportunities for drug repurposing: Primary screen for LAN-5 cells (AID 1347100). The procedure, abridged: (§2)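 Viability after 48 h compound treatment at 37C, 500-1,000 cells/well, read as ATP luminescence with CellTiter-Glo. Primary screens used 11-point (MIPE, 0.78 nM-46 µM) or 8-point (NPC, 0.59 nM-46 µM) final concentrations; follow-up screens used 11-point dilutions.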

Assay [4] is described as follows: qHTS of pediatric cancer cell lines to identify multiple opportunities for drug repurposing: Primary screen for Rh18 cells (AID 1347102). Also: nearly all actives have a fitted effect of over 65% in size. Also: potency is read from the fitted curve at half-maximal effect. The procedure, abridged:
as §2

Assay [5] in a line: qHTS of pediatric cancer cell lines to identify multiple opportunities for drug repurposing: Primary screen for MG 63 (6-TG R) cells (AID 1347105). Also: nearly all actives have a fitted effect of over 50% in size. The procedure, abridged:
as §1

Assay [6] is described as follows: qHTS of pediatric cancer cell lines to identify multiple opportunities for drug repurposing: Primary screen for control Hh wild type fibroblast cells (AID 1347106).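 Also: series mostly up to about 46 µM; a drop in luminescence marks cytotoxicity and a rise apparent proliferation; nearly all actives have a fitted effect of over 55% in size.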 An outline of the steps:
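Cells (500-1,000/well) in growth media were settled 5 h at 37 degrees C, then given compounds for 48 h. Viability was read as CellTiter-Glo luminescence. Primary runs used MIPE at 11 points (0.78 nM-46 µM) and NPC at 8 points (0.59 nM-46 µM); follow-ups used 11 points.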

Assay [7] is described as follows: qHTS of pediatric cancer cell lines to identify multiple opportunities for drug repurposing: Primary screen for Rh30 cells (AID 1347107). Also: series mostly up to about 46 µM; nearly all actives have a fitted effect of over 75% in size. The procedure, abridged: as §2
Assay [8] in a line: qHTS of pediatric cancer cell lines to identify multiple opportunities for drug repurposing: Primary screen for NB-EBc1 cells (AID 1347095). An outline of the steps: as §1
The nature of assay [9]: qHTS of pediatric cancer cell lines to identify multiple opportunities for drug repurposing: Primary screen for U-2 OS cells (AID 1347096). Also: nearly all actives have a fitted effect of over 50% in size. The procedure, abridged: as §2
Assay [10] in a line: qHTS of pediatric cancer cell lines to identify multiple opportunities for drug repurposing: Primary screen for Saos-2 cells (AID 1347097). Also: nearly all actives have a fitted effect of over 40% in size. Also: potency is read from the fitted curve at half-maximal effect. The procedure, abridged: as §1
Assay [11] is described as follows: qHTS of pediatric cancer cell lines to identify multiple opportunities for drug repurposing: Primary screen for SK-N-SH cells (AID 1347098). Also: nearly all actives have a fitted effect of over 65% in size. Also: potency is read from the fitted curve at half-maximal effect. An outline of the steps: (§3)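 Cells (500-1,000/well) rested 5 h, then received compounds for 48 h; metabolically active cells were measured by CellTiter-Glo luminescence. Final concentrations spanned up to 46 µM (MIPE, 11-point) or 0.59 nM-46 µM (NPC, 8-point) in primary screens, 11-point in follow-ups.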

Assay [12] is described as follows: qHTS of pediatric cancer cell lines to identify multiple opportunities for drug repurposing: Primary screen for BT-12 cells (AID 1347101). Also: nearly all actives have a fitted effect of over 25% in size. Also: potency is read from the fitted curve at half-maximal effect. The procedure, abridged:
as §3

Assay [13] in a line: qHTS of pediatric cancer cell lines to identify multiple opportunities for drug repurposing: Primary screen for RD cells (AID 1347104). Also: nearly all actives have a fitted effect of over 55% in size. Also: potency is read from the fitted curve at half-maximal effect. The procedure, abridged: as §1
Assay [14] in a line: qHTS of pediatric cancer cell lines to identify multiple opportunities for drug repurposing: Primary screen for Rh41 cells (AID 1347108).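 Also: series mostly up to about 46 µM; luminescence drop marks cytotoxic hits; nearly all actives have a fitted effect of over 70% in size.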 An outline of the steps: as §1
The nature of assay [15]: qHTS of pediatric cancer cell lines to identify multiple opportunities for drug repurposing: Primary screen for OHS-50 cells (AID 1347103). Also: nearly all actives have a fitted effect of over 40% in size. Also: potency is read from the fitted curve at half-maximal effect. An outline of the steps:
as §3

The nature of assay [16]: qHTS of pediatric cancer cell lines to identify multiple opportunities for drug repurposing: Confirmatory screen for SK-N-MC cells (AID 1347111).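 Also: potency is read from the fitted curve at half-maximal effect; cells exposed to compound for 48 h before the readout; nearly all actives have a fitted effect of over 70% in size.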 The conditions noted are these: SK-N-MC cell viability. The procedure, abridged:
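SK-N-MC cells at 500-1,000 cells/well in growth media were pre-incubated 5 h, then exposed to compounds at 11-point dilutions for 48 h at 37 degrees C, 5% CO2. Viability was read as CellTiter-Glo luminescence.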

Inconclusive results are not listed. Active and inactive are the calls of the source. Calls follow the shape of the dose curve; as a rule, active = well fitted curve in the direction sought with a large enough effect; inconclusive = small, poorly fitted or top-dose-only effect, or another doubt; inactive = no such curve, though single readings can be large; an effect the other way counts as inactive or inconclusive.

`Cc1nc2sccn2c(=O)c1CCN1CCC(=C(c2ccc(F)cc2)c2ccc(F)cc2)CC1`: the Potency entry in [1], in assay [2], in assay [3], in assay [4], in [5] and in assay [7] was “inactive” in each case. In addition, the compound was called inactive in [6].
On to `COC(=O)[C@H]1[C@H]2C[C@@H]3c4[nH]c5cc(OC)ccc5c4CCN3C[C@H]2C[C@@H](OC(=O)c2cc(OC)c(OC)c(OC)c2)[C@@H]1OC`, for which the Potency result in assay [1], in assay [8], in assay [9], in assay [2], in assay [3] and in assay [4] was “inactive” each time. In addition, the Potency entry in assay [7] was “inactive”. Besides, the Potency in assay [10] was 23.7 µM (active).
On to `CC(C)NCC(O)c1cc(O)cc(O)c1` (stereo not drawn), for which the Potency entry in assay [1], in [8], in [10], in assay [11], in assay [3] and in [12] was “inactive” in each case. For the same compound, the Potency entry in [4], in [13], in assay [5] and in assay [14] was “inactive” throughout. The compound was classed as inactive in assay [6].
For the compound `Cc1ccc(Cl)c(Nc2ccccc2C(=O)O)c1Cl`, the Potency entry in [1], in [9], in assay [3], in [12], in assay [4] and in [15] was “inactive” each time. For the same compound, the Potency result in assay [13] and in assay [7] was “inactive” each time. Also, the outcome in assay [6] was inactive.
Consider `COCCCC/C(=N\OCCN)c1ccc(C(F)(F)F)cc1`, for which the Potency entry in [1], in [8], in [2], in assay [3], in assay [12] and in assay [4] was “inactive” in each case. In addition, the Potency result in assay [5], in assay [7] and in assay [14] was “inactive” each time. In assay [6], the result was inactive.
Turning to `COCCOC(=O)C1=C(C)NC(C)=C(C(=O)OC(C)C)C1c1cccc([N+](=O)[O-])c1` (stereo not drawn), the Potency entry in assay [9], in [11] and in [2] was “inactive” each time. The Potency in [4] is 18.8 µM (active). Also, the compound was called inactive in [6].
`CO[C@@]1(NC(=O)CSCC#N)C(=O)N2C(C(=O)O)=C(CSc3nnnn3C)CS[C@@H]21`: the Potency entry in assay [1], in assay [8], in [10], in assay [11], in assay [2] and in assay [3] was “inactive” each time. Also, the Potency result in assay [12], in assay [4], in [15], in assay [13], in [5] and in assay [7] was “inactive” in each case. Also, the Potency entry in [14] is “inactive”. Moreover, the outcome in assay [6] was inactive.
As for `CC1=C(C)C(=O)C(CCCCC#CCCCC#CCO)=C(C)C1=O`, the Potency result in assay [1], in assay [8], in assay [9], in assay [11], in [4] and in assay [13] was “inactive” each time. Besides, the Potency entry in [5] and in assay [14] was “inactive” in each case. In [15], the Potency is 21.9 µM (active).
With `Cc1nc2c([nH]1)c(=O)n(C)c(=O)n2Cc1ccco1`, the Potency entry in assay [1], in assay [8], in [10], in assay [11], in assay [2] and in [3] was “inactive” each time. Besides, the Potency result in [12], in [4], in assay [15], in assay [13], in assay [5] and in assay [14] was “inactive” in each case. Besides, in [6], the result was inactive.
With `CN=C(NC#N)NCCSCc1nc[nH]c1C`, the Potency result in assay [1], in assay [9], in assay [11], in assay [2], in assay [3] and in [12] was “inactive” throughout. Also, the Potency entry in assay [4], in assay [13], in assay [5], in [7] and in [14] was “inactive” in each case.
With `CCCCNc1c(C(=O)OCC)c(C)nc2c1cnn2CC`, the Potency entry in [1], in assay [8], in assay [2], in [12], in assay [4] and in assay [13] was “inactive” throughout. Also, the Potency entry in assay [5], in assay [7] and in assay [14] was “inactive” each time. In addition, the Potency in [10] is 26.6 µM (active). Also, in assay [6], the compound was classed as inactive.
In the case of `COc1ccc2c(c1OC)C(=O)O[C@@H]2[C@H]1c2c(cc3c(c2OC)OCO3)CCN1C`, the Potency result in assay [1], in assay [9], in assay [2], in [4], in [15] and in [13] was “inactive” each time. In addition, the Potency result in [5], in assay [7] and in [14] was “inactive” throughout. Moreover, in assay [6], the call was inactive.
Consider `O=C(CCNNC(=O)c1ccncc1)NCc1ccccc1`, for which the Potency result in assay [1], in [8], in assay [10], in assay [11], in assay [2] and in assay [3] was “inactive” in each case. In addition, the Potency result in assay [12], in [4], in [15], in assay [13], in assay [5] and in [7] was “inactive” throughout. For the same compound, the Potency entry in assay [14] is “inactive”.
Consider `CCCCCCCC/C=C\CCCCCCCC(=O)NCc1ccc(O)c(OC)c1`, for which the Potency entry in assay [1], in assay [9], in [11], in assay [2], in assay [4] and in assay [13] was “inactive” throughout. Further, the Potency result in assay [5] was “inactive”.
With `NC1=NCC2c3ccccc3Cc3ccccc3N12` (stereo not drawn), the Potency entry in assay [1], in [10], in assay [11], in assay [2], in assay [3] and in assay [13] was “inactive” in each case. For the same compound, the Potency entry in assay [5] and in [7] was “inactive” throughout. The result in [6] was inactive.
Turning to `COC(=O)C1=C(C)NC(C)=C(C(=O)OCCN(C)Cc2ccccc2)C1c1cccc([N+](=O)[O-])c1` (stereo not drawn), the Potency was 29.9 µM (active) in [10], 4.33 µM (active) in assay [11], 21.1 µM (active) in assay [2] and 17.4 µM (active) in [15].
Turning to `c1cc(CN2CCCCC2)cc(OCCCNc2nc3ccccc3s2)c1`, the Potency result in assay [8], in [2], in [4], in assay [5] and in assay [7] was “inactive” each time. The Potency in assay [11] is 24.4 µM (active); in assay [15], 27.6 µM (active). In [6], the call was inactive.
Take `CN(C)CCCN1c2ccccc2Sc2ccc(C(F)(F)F)cc21`: the Potency was 4.9 µM (active) in assay [12], 24.6 µM (active) in assay [15] and 26.1 µM (active) in [16]. Besides, the Potency entry in [5], in assay [7] and in [14] was “inactive” in each case.
As for `Fc1ccc(C(c2ccc(F)cc2)N2CCN(C/C=C/c3ccccc3)CC2)cc1`, the Potency result in assay [2], in [4], in assay [5] and in [7] was “inactive” each time. Also, the Potency in [15] is 17.4 µM (active). The call in assay [6] was inactive.
For the compound `CCCCCN(CCCCC)C(=O)C(CCC(=O)O)NC(=O)c1ccc(Cl)c(Cl)c1` (stereo not drawn), the Potency result in [1], in assay [8], in assay [10], in assay [11], in assay [2] and in [3] was “inactive” each time. Further, the Potency entry in assay [12], in assay [4], in assay [15], in [13], in assay [5] and in [7] was “inactive” throughout. Also, in assay [14], the Potency entry is “inactive”. Besides, the outcome in assay [6] was inactive.
For `CCc1cccc(N(C)C(N)=Nc2cccc3ccccc23)c1`, the Potency result in assay [8], in assay [2], in assay [3] and in [7] was “inactive” throughout. In addition, the Potency in assay [10] is 18.8 µM (active); in assay [15] it was 15.5 µM (active).
Regarding `CCNC(=O)N1CCN(CCCC(c2ccc(F)cc2)c2ccc(F)cc2)CC1`, the Potency result in assay [8], in assay [10], in assay [2], in [3], in [4] and in assay [13] was “inactive” throughout. Further, the Potency result in assay [5] and in assay [7] was “inactive” in each case. Moreover, the Potency in assay [11] was 30.7 µM (active). The call in assay [6] was inactive.
`CCCC(C(=O)OCCN(CC)CC)(c1ccccc1)c1ccccc1`: the Potency in assay [1] is 30.9 µM (active); in assay [10], 26.6 µM (active); in assay [11], 19.4 µM (active); in assay [15] it was 30.9 µM (active); in assay [13], 29.9 µM (active). The Potency entry in [3] is “inactive”. Further, the compound was called inactive in assay [6].

For the origin of these results see PubChem BioAssay (NCATS).
